Source: PubChem (Broad Institute)
In the library only some 2.1% were active in any assay of this set; here they are far more common.
NSD2 inh = NSD2 histone methyltransferase inhibitors, primary screen, biochemical, AlphaScreen, single concentration, set 2. Histone-lysine N-methyltransferase NSD2 (Homo sapiens), O96028. NSD2 peptide methylation, 120 min. inhibition, % at 12.5 µM. 0.54% of 310,000 active; in the data active = inhibition above about 50%
ARNT TACC3 PPI = disruptors of ARNT/TACC3 protein interaction, primary screen, biochemical, AlphaScreen, single concentration; 0.66% of 390,000 active; inhibition, % at 9.99 µM; Transforming acidic coiled-coil-containing protein 3 (Homo sapiens), Q9Y6A5; AlphaScreen His-ARNT PAS-B/GST-TACC3 binding, luminescence; TACC3 fragment carries E629A point mutation;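 active = mean inhibition of replicates at least 50% and at least half of replicates each reaching 50%; inconclusive = half or more replicates reach 50% but mean below 50%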;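 also: 0% = complete ARNT plus TACC3 wells and 100% = ARNT alone without TACC3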
SIRT5 inh = SIRT5 desuccinylase inhibitors, primary screen, biochemical, fluorescence imaging, single point, set 5 | inhibition, % at 15 µM | NAD-dependent protein deacylase sirtuin-5, mitochondrial (Homo sapiens), Q9NXA8 | Purified SirT5, succinyl-peptide AMC, trypsin-coupled fluorescence | 1.1% of 330,000 active | AID 652115, 2013; in the data active = inhibition above about 15%; inconclusive = no clear call, values can overlap the other calls
Target sequence (Q9NXA8 whole entry, looked up): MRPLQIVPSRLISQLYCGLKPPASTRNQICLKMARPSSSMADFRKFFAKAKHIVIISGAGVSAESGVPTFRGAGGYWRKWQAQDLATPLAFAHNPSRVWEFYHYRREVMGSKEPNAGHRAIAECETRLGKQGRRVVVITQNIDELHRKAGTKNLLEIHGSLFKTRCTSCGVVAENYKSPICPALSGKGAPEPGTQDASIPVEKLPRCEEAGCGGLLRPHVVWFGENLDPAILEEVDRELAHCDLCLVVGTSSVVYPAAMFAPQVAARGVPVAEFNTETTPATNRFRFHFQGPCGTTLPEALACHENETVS
CASP6 VEID inh = human caspase-6 inhibitors, primary screen, biochemical, VEID-R110 fluorescence, single point, set 2; purified caspase-6, Z-VEID-R110 cleavage fluorescence; inhibition, % at 12.5 µM; 0.53% of 350,000 active; AID 686996, 2013;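 active = mean inhibition across replicates at least about 35%, with every replicate also reaching that limit, limit read from the data; inconclusive = only one of the two criteria met; inactive = neither criterion met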;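 also: 0% = median of neutral control wells and 100% = no fluorescence left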
Target sequence (P55212 24-179 limits assumed): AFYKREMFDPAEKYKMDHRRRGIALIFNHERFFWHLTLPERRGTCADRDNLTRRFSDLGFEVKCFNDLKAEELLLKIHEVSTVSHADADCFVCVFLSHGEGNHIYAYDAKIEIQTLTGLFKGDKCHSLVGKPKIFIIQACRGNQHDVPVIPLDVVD
Target sequence (P55212 194-293 limits assumed): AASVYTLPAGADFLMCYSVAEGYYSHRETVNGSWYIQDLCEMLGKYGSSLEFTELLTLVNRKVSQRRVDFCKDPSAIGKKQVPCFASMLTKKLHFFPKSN
PfHsp90 set2 = growth inhibition of PfHsp90-expressing yeast, primary screen, antimalarial PfHsp90 inhibitor project, S. cerevisiae, BacTiter-Glo luminescence, single point, set 2. BacTiter-Glo ATP, 48 h; yeast lacking PDR1 and PDR3 efflux regulators. inhibition, % at 9.4 µM. 0.32% of 310,000 active. AID 504621, 2011;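 active = every replicate shows inhibition above about 80%, whatever the replicate mean, limit read from the data; inconclusive = mean inhibition reaches the set limit but some replicate falls short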;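 also: 0% = DMSO neutral controls and 100% = 20 µM radicicol positive controls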
The depositor's hits bear a star; ? = inconclusive; . = no result given; ! = a repeat was not active.

SMILES | NSD2 inh | ARNT TACC3 PPI | SIRT5 inh | CASP6 VEID inh | PfHsp90 set2
C[C@@H]1CN([C@H](C)CO)C(=O)Cc2cc(NS(=O)(=O)c3ccc(F)cc3)ccc2O[C@H]1CN(C)S(=O)(=O)c1cccs1 | . | -3.0 | 4.5 | -2.4 | .
CCCC#Cc1ccc2c(c1)O[C@H](CN(C)C(=O)Nc1ccc(OC)cc1)[C@H](C)CN([C@H](C)CO)S2(=O)=O | . | 1.2 | 4.4 | -2.7 | .
COc1cccc(NC(=O)N(C)C[C@H]2Oc3cc(/C=C/c4ccccc4)ccc3S(=O)(=O)N([C@@H](C)CO)C[C@H]2C)c1 | . | -2.2 | 9.3 | 3.2 | .
O=C1CSC(=S)N1N=Cc1c(O)ccc2ccccc12 | 1.6 | 68.2* | 3.9 | 30.6 | 14.1
COC(=O)c1ccc(OC(=O)/C=C/c2ccco2)cc1 | 4.5 | 9.4 | -2.8 | 35.8* | 3.5
CCCC(=O)Nc1ccc2c(c1)OC[C@@H](C)N(Cc1cncnc1)C[C@H](C)[C@H](OC)CN(C)C2=O | . | -1.5 | 4.5 | -3.2 | .
C[C@@H]1CN([C@H](C)CO)C(=O)c2cc(NS(=O)(=O)c3ccc(Cl)cc3)ccc2O[C@@H](C)CCCCO[C@@H]1CN(C)Cc1ccc(C(F)(F)F)cc1 | . | -17.2 | 16.8* | -0.1 | .
COc1ccc(Cc2c(-c3ccco3)nc3c(C)cc(Br)cn23)c(C)c1 | . | . | -1.1 | 38.9* | .
COc1cc(/C=N/NC(=O)C2COc3ccccc3O2)cc(OC)c1OC (centres undefined) | 3.4 | -1.4 | . | . | -8.7
CO[C@H]1CN(C)C(=O)c2cc(NC(C)=O)ccc2OC[C@@H](C)N(C(=O)CC2CC2)C[C@@H]1C | . | -12.0 | 0.9 | -4.3 | .
COc1cccc(C(=O)OCC(=O)Nc2sc3c(c2C(N)=O)CCC3)c1O | 1.3 | . | 8.5 | 40.8* | -0.8
O=C(CSc1ccc2nnc(-c3ccccc3)n2n1)NCc1ccco1 | -5.4 | 0.8 | . | . | -20.2
Cc1ccc(S(=O)(=O)N(C)C[C@H]2OCc3ccccc3-c3c(n(C)c4ccccc34)C(=O)N([C@H](C)CO)C[C@H]2C)cc1 | . | 11.0 | 20.0* | 2.5 | .
C#CCNC(=O)C[C@@H]1C[C@@]2(C(=O)OCC)CCC=C2N(Cc2ccc(Cl)cc2Cl)C1=O | . | . | -0.1 | 76.5* | .
CC(C)CC(C(=O)Oc1ccc2c3c(c(=O)oc2c1)CCC3)N1C(=O)c2ccccc2C1=O (centres undefined) | -2.6 | 47.2* | . | . | .
CCC(CO)Oc1cc(NCc2ccccc2)c2ncn(C(C)C)c2c1 (centres undefined) | . | 40.6*! | . | 15.3 | -5.4
CCN=c1scc(-c2cccs2)n1/N=C/c1cc(OC)ccc1O | 2.0 | 8.6 | . | . | 0.9
O=C(OC1CCOC1=O)c1ccc(N2CCCC2)c([N+](=O)[O-])c1 (centres undefined) | 2.7 | -0.8 | 2.3 | -1.5 | .
Cc1ccc(C(C[N+](=O)[O-])Sc2ccc(N)cc2)cc1 (centres undefined) | -1.2 | -0.2 | -2.7 | -1.5 | 106.5*
CCC(=O)N1CC(=O)N2[C@H](CO)[C@H](c3ccc(C#CCC(C)C)cc3)[C@@H]2C1 | . | . | 15.7* | 0.8 | .
Cc1ccc(S(=O)(=O)Nc2cccc3cccnc23)cc1 | -2.4 | 49.9* | . | . | -46.2
Cc1ccccc1NC(=O)C(C)OC(=O)C1CC(=O)N(Cc2ccco2)C1 (centres undefined) | 0.7 | 1.7 | -3.6 | 55.3* | -7.7
CCCC#Cc1ccc2c(c1)O[C@@H](CN(C)C(=O)C1CC1)[C@@H](C)CN([C@H](C)CO)S2(=O)=O | . | 11.1 | 0.2 | 0.8 | .
COC(=O)[C@]12CCCCC=C1N(Cc1ccc(Cl)cc1Cl)C(=O)[C@H](CC(=O)NCc1cccc(C(F)(F)F)c1)C2 | . | . | 19.5* | -3.0 | .
CC(=O)Nc1c(O)nc(SCC(=O)Nc2nnc(SCc3ccccc3)s2)[nH]c1=O | . | 27.0 | 3.6 | 79.8* | -14.2
SMILES | NSD2 inh | ARNT TACC3 PPI | SIRT5 inh | CASP6 VEID inh | PfHsp90 set2
C=C(C)C(=O)Nc1cccc(C2=NOC3(C2)C[C@@H](C(N)=O)N(C(=O)/C=C/C=C/C)C3)c1 (some centres undefined) | . | -2.1 | . | 51.0* | 0.6
C[C@@H]1CN([C@@H](C)CO)C(=O)c2ccccc2-c2ccccc2CO[C@H]1CN(C)C(=O)Nc1ccc2c(c1)OCO2 | . | 0.4 | -2.5 | 1.3 | .
CCN1CCN(C(=O)/C=C/c2ccc(F)cc2)CC1 | 4.1 | . | 17.9* | 2.8 | .
COc1cc(/C=N/NC(=S)Nc2cccc(C(=O)O)c2)cc(OC)c1OC | 1.4 | 9.9 | 23.4* | 2.1 | -0.5
CC(C)NC(=O)Nc1ccc2c(c1)C(=O)N([C@H](C)CO)C[C@@H](C)[C@H](CN(C)Cc1ccc(Cl)c(Cl)c1)OCCCC[C@H](C)O2 | . | 1.3 | 1.2 | 3.4 | .
O=C(CCN1C(=O)/C(=C/c2ccccc2Cl)SC1=S)Nc1ccccc1C(=O)O | 12.6 | 6.4 | 17.8* | 1.0 | -52.1
CCOc1ccc(-c2noc(CCCC(=O)NC3CCCC3)n2)cc1OC | -5.8 | -0.1 | 18.6* | -0.6 | 10.0
COc1ccc(S(=O)(=O)N(C)C[C@@H]2OCCCC[C@@H](C)Oc3ccc(NS(=O)(=O)c4ccc(C)cc4)cc3C(=O)N([C@@H](C)CO)C[C@@H]2C)cc1 | . | -13.4 | 22.6* | 0.0 | .
CO[C@@H]1CN(C)C(=O)c2ccc(NC(=O)c3cnccn3)cc2OC[C@@H](C)NC[C@H]1C | . | -0.7 | 15.4* | -2.2 | .
CC(C)(C)OC(=O)NOCC(=O)N(CC(=O)c1ccccc1)Cc1ccccc1 | . | -0.1 | 27.1* | -3.6 | 2.0
N=C1CCC(=N)c2c1c(O)c1ccccc1c2O | 66.0* | 51.0* | . | . | -15.3
O=CN/C=C/c1cc(O)ccc1O | . | 3.4 | . | 70.0* | 1.1
c1ccc(C(c2ccccc2)N2CCN(c3nc4ccccc4n4cnnc34)CC2)cc1 | -0.8 | . | . | . | .
CCOCCOc1cc(NCc2ccccc2)c2ncn(C(C)C)c2c1 | . | 19.5* | . | 41.1* | -17.7
COc1ccc2c3c(n(C)c2c1)[C@H](CO)N(C(=O)C1CC1)CC31CN(C(=O)CN(C)C)C1 | . | . | 3.6 | -3.6 | .
CCOc1ccccc1-n1c(SCC(N)=O)nnc1-c1ccccc1 | -2.1 | 8.2 | . | . | -12.7
COc1ccc(S(=O)(=O)N(C)C[C@H]2Oc3cc(C#CC4CCCC4)ccc3S(=O)(=O)N([C@H](C)CO)C[C@H]2C)cc1 | . | -5.3 | 4.8 | -1.5 | .
COc1cc(/C=N/N2C(=O)CSC2=S)cc(Br)c1O | . | 20.5 | 7.6 | 22.1 | .
COc1ccccc1OCCNC(=O)c1ccc(C(C)(C)C)cc1 | . | -7.2 | -0.7 | -0.3 | 2.3
